This is an account of results in PubChem BioAssay (NCATS).

Results filed as inconclusive are left out. A number with no mark means an inactive call. Active and inactive are the calls of the source. Calls come from the whole dose curve; as a rule, active = well fitted inhibition curve with a large enough effect; inconclusive = small, poorly fitted or top-dose-only effect; inactive = no such curve, though single readings can be large or run the other way. Where a SMILES comes first, the peptide text is derived from it. The star is where a group is joined. AMC = Cc1cc(=O)oc2cc(N*)ccc12; Cbz = O=C(OCc1ccccc1)*
% is set by controls: 0 for no effect and ±100 for the full control effect; potency is the fitted concentration of half-maximal effect.

In this experiment the test system is Zika virus NS2B-NS3 protease (unlinked complex). Briefly: Primary screen GU Rhodamine qHTS for Zika virus inhibitors: Unlinked NS2B-NS3 protease assay (AID 1347159). Note: nearly all actives have a fitted effect of over 60% in size. The following applies: Recombinant ZIKV NS2B-NS3 protease, Rhodamine110 substrate fluorescence; series mostly up to 107 µM; activity change, negative = inhibition: at the top concentration. In short, it runs like this: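 Noncovalent NS2B hydrophilic domain/NS3 protease complex (25 nM final) in 10 mM Tris-HCl pH 8.0, 0.01% Tween 20, preincubated 15 min with compounds (up to 114 microM), then 1.5 microM Rhodamine110 substrate. Fluorescence change over 15 min fitted to 4-parameter Hill.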
As to `CC(C)c1ccc2c(c1)C(O)CC1C(C)(CO)CCCC21C` (centres undefined), the “activity change, negative = inhibition” value is -16.4%. Regarding `CC1OC(OC2C(OC3C(O[C@H]4CC[C@@]5(C)C(CC[C@]6(C)C5CC=C5C7CC(C)(C)CC(O)[C@]7(C)CC[C@]56C)C4(C)C)OC(C(=O)O)C(O)C3O)OCC(O)C2O)C(O)C(O)C1O` (some centres undefined), the Potency is 7.94 µM (active). Take `Cc1cc(=O)oc2cc(NC(=O)[C@H](CCC(=O)O)NC(=O)[C@H](CC(C)C)NC(=O)[C@H](CC(C)C)NC(=O)OCc3ccccc3)ccc12` (Cbz-Leu-Leu-Glu-{AMC}): the “activity change, negative = inhibition” value is -24.1%. Consider `C=C1CCC2C(C)(C)CC(O)CC2(C)C1CCC(C)CCOC(=O)CCC(=O)O` (centres undefined), for which the Potency is 2.51 µM (active).

Turning to `CC1=CCC[C@@H]2[C@](CCc3ccoc3)(C(=O)O)[C@H](C)CC[C@@]12C`, the Potency is 8.91 µM (active). On the same count and under the same terms, for `COc1ccc2c(c1)C=C1Cn3c-2c(C2CCCCC2)c2ccc(cc23)C(=O)NS(=O)(=O)N(C)CCOCCN(C)C1=O` the value was 2.51 µM (active).

As for `CC(=O)O[C@H]1C[C@@]2(C)[C@@H](CC[C@H]3[C@@]4(C)C=CC(=O)[C@@H](C)[C@@H]4[C@H](OC(C)=O)C(=O)[C@@]32C)/C1=C(\CCC=C(C)C)C(=O)O`, the “activity change, negative = inhibition” value was 58.6% [at 57.1 µM]. The same measure, in the same setting: for `CCCCC(=O)N1c2ccccc2NC2=C(C(=O)CCC2)C1c1ccccc1Cl` (centres undefined) the value was -8.88%.

With `CC(=O)OC1C(C)C2C(OC3OC(CO)C(O)C(O)C3O)OC=C(C(=O)O)C2C1OC(=O)c1ccccc1` (centres undefined), the “activity change, negative = inhibition” value was -4.52% [at 57.1 µM].

For `O=C(OCC(O)CO[C@@H]1O[C@H](C(=O)O)[C@@H](O)[C@H](O)[C@H]1O)c1ccccc1` (some centres undefined), the “activity change, negative = inhibition” value is -29.8%. As to `CC(=O)OC1CCC2(C)C(CCC3(C)C2CC=C2C4CC(C)(C)CCC4(C)CCC23C)C1(C)C(=O)O` (centres undefined), the Potency is 7.08 µM (active).

For the molecule `C/C=C(\C)C1C(C)=CC2CCC(OS(=O)(=O)O)C(C)C2C1/C=C/C=C/C(=O)O` (centres undefined), the Potency was 8.91 µM (active). In the case of `CN1CCN(c2nc(-c3ccc(C(=O)NC4(C(=O)NCC#N)CCCCC4)cc3)cs2)CC1`, the “activity change, negative = inhibition” value was -7.55%. Still for that read-out and setting: the result for `CC(C)=CC[C@H]1O[C@]2(O)C([C@H]3CCC4[C@@]5(C)CC[C@H](O[C@@H]6O[C@H](CO)[C@H](O)[C@H](O[C@@H]7O[C@H](CO)[C@@H](O)[C@H](O)[C@H]7O)[C@H]6O[C@@H]6O[C@@H](C)[C@H](O)[C@@H](O)[C@H]6O)C(C)(C)C5CC[C@@]4(C)[C@]3(C)[C@H]2O)[C@@]1(C)O` (some centres undefined) reads 5.11% [at 32.5 µM].

As for `COc1cc2c(cc1O)C(c1ccc(O)cc1)C(C)C(C)C2` (centres undefined), the Potency is 39.8 µM (active).

`Cc1sc(C)c(C(=O)NC2(c3ccc(C(=O)O)cc3)CC2)c1Cc1ccc(C(F)(F)F)cc1`: the Potency was 17.8 µM (active). `Cc1c(Cc2ccc3ccccc3n2)c2cc(F)ccc2n1CC(=O)O`: the Potency is 35.5 µM (active). Turning to `COc1c2ccoc2nc2c(OC)c(O[C@@H]3O[C@@H](C)[C@H](O)[C@@H](O[C@@H]4O[C@H](CO)[C@@H](O)[C@H](O)[C@H]4O)[C@H]3OC(C)=O)ccc12`, the “activity change, negative = inhibition” value is 3.56% [at 32.5 µM].

Take `C=C(C)[C@H]1CC[C@]2(C(=O)O)CC[C@]3(C)C(CCC4[C@@]5(C)CCC(=O)C(C)(C)C5CC[C@]43C)C12` (some centres undefined): the Potency is 7.08 µM (active).
